Data on 21 compounds can be found in PubChem BioAssay AID651860 (Broad Institute, 2012).

SMILES strings stand for the structures. Results with a measured potency or affinity are listed apart. Active and inactive are the calls of the source.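 Rule for the calls: active = compounds lowering HepG2 cell ATP luminescence with a fitted half-maximal concentration at most twice the top tested dose; inconclusive = flat fit with 30 to 70 percent signal loss, or poor fit; inactive = the rest.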

The assay is described as follows: HepG2 cell cytotoxicity, dose response, cytotoxicity control, luminescence plate reader, powder samples, set 2 (AID 651860). The settings on record: HepG2 viability, CellTiter-Glo ATP luminescence, 48 h; series mostly up to 26 µM. In general terms: ATP-based viability assays read luminescence as a measure of living cells.
Take `O=C(NC[C@@H]1c2ccccc2CCN1C(=O)[C@@H]1CCCC[C@@H]1C(=O)O)c1ccccc1`: the result was inactive.
As to `O=C(O)[C@H]1CCCC[C@H]1C(=O)N1CCc2ccccc2[C@H]1CNS(=O)(=O)c1ccccc1`, the outcome was inactive.
On to `CC(C)CNc1nc(NS(=O)(=O)c2ccccc2)c2ccccc2n1`, for which the outcome was inactive.
With `O=C(NC[C@@H]1c2ccccc2CCN1C(=O)[C@@H]1CCCC[C@@H]1C(=O)O)OCC1c2ccccc2-c2ccccc21` the entry was “inactive”; with `O=C(O)C1CCCCC1C(=O)N1CCc2ccccc2C1c1ccccc1` (stereo unspecified), “inactive”; with `CCOC(=O)C(C(=O)OCC)c1nc(NS(=O)(=O)c2c(C)cc(C)cc2C)c2ccccc2n1`, “inactive”.
Under `O=C(O)C1CCCCC1C(=O)N1CCc2ccccc2C1CN1C(=O)[C@H]2CCCC[C@H]2C1=O` (stereo partly specified) stands “inactive”; under `Cc1ccc(S(=O)(=O)NNc2nc(N3CC(O)CC3C(=O)O)nc3ccccc23)cc1` (stereo unspecified), “inactive”.
With `O=C(O)[C@H]1CCCC[C@H]1C(=O)N1CCC2=C(CCCC2)C1CN1C(=O)c2ccccc2C1=O` (stereo partly specified) the entry was “inactive”; with `O=C(O)C1CCCCC1C(=O)N1CCc2ccccc2[C@H]1C(=O)NC12CC3CC(CC(C3)C1)C2` (stereo partly specified), “inactive”; with `O=C(O)CC(=O)N1CCc2ccccc2C1CN1C(=O)c2ccccc2C1=O` (stereo unspecified), “inactive”.
In the case of `O=C(O)CCC(=O)N1CCc2ccccc2C1CN1C(=O)c2ccccc2C1=O` (stereo unspecified), the compound was called inactive.
Under `O=C1c2ccccc2C(=O)N1CC1=NCCc2ccccc21` stands “inactive”; under `O=S(=O)(Nc1nc(NCC2CCCCC2)nc2ccccc12)c1ccccc1`, “inactive”; under `O=C(O)[C@@H]1CCCN1C(=O)N1CCc2ccccc2[C@H]1CN1C(=O)c2ccccc2C1=O`, “inactive”.
With `COc1ccccc1CCNC(=O)[C@@H]1c2ccccc2CCN1C(=O)C1CCCCC1C(=O)O` (stereo partly specified) the entry was “inactive”; with `O=C1c2ccccc2C(=O)N1C[C@@H]1c2ccccc2CCN1C(=O)OCc1ccccc1`, “inactive”; with `Cc1cc(C)c(S(=O)(=O)Nc2ncnc3ccccc23)c(C)c1`, “inactive”.
As to `COC(=O)C(C(=O)OC)c1cc(NS(=O)(=O)c2c(C)cc(C)cc2C)c2ccccc2c1O`, the result was inactive.
Under `O=C(NC[C@@H]1c2ccccc2CCN1C(=O)[C@@H]1CCCC[C@@H]1C(=O)O)c1ccc(CCl)cc1` stands “inactive”; under `NC(=O)c1ccccc1C(=O)NC[C@@H]1c2ccccc2CCN1C(=O)[C@@H]1CCCC[C@@H]1C(=O)O`, “inactive”.
